DT40 TDP1 CPT = growth inhibition of DT40 Tdp1-/-;hTDP1 cells with camptothecin (screen for TDP1 inhibitors); chicken DT40 Tdp1-/-;hTDP1 cells + 20 nM CPT, ATP luminescence, 48 h; Potency, µM (doses to about 46.2 µM), usual class: inhibitors; 420,000 compounds, 12% hits; note: nearly all actives have a fitted effect of over 55% in size
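Chicken DT40 Tdp1-/- cells complemented with human TDP1, 400 cells/well, exposed to compounds plus 20 nM camptothecin for at least 48 h at 37 C; viability read as ATP content by CellTiter-Glo luminescence.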
HT1080NT lethal = kills 2HG-producing HT-1080-NT fibrosarcoma cells; HT-1080-NT fibrosarcoma viability, CellTiter-Glo ATP luminescence, 48 h; Potency, µM (top dose mostly 46.1 µM), actives largely listed as cytotoxic; 360,000 compounds, 1.6% hits; AID 686970;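 note: NT is the 2HG producing partner of a matched IDH1 knockdown line; nearly all actives have a fitted effect of over 55% in size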
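Toxicity toward the 2HG-producing NT line was scored as %Activity, normalised to DMSO and no-cell wells, from CellTiter-Glo luminescence after 48 hours' treatment.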
DT40 TDP1 no CPT = qHTS for Inhibitors of human tyrosyl-DNA phosphodiesterase 1 (TDP1): qHTS in cells in absence of CPT | 420,000 compounds, 15% hits | AID 686978, 2013 | Potency, µM (series often up to 46.2 µM), hits mostly inhibitors | DT40 Tdp1-/- hTDP1 cells, no CPT, ATP luminescence, 48 h; note: nearly all actives have a fitted effect of over 55% in size
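Readout: luminescence from CellTiter-Glo after 30 min in the dark at RT. Cells: DT40 Tdp1-/- with stable hTDP1, 400/well. Exposure: compounds alone, ≥48 hr, 37 °C.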
KB-V1 MDR tox = KB-V1 MDR subline cytotoxicity; KB-V1 MDR cells viability, CellTiter-Glo, 72 h; Potency, µM (top dose mostly 46.1 µM), actives largely listed as cytotoxic; 400,000 compounds, 3.4% hits; note: nearly all actives have a fitted effect of over 60% in size
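KB-V1 MDR subline cells in DMEM (phenol-red free, 10% FBS) exposed to compounds in qHTS concentration series for 72 h at 37 degrees C. Viability read by CellTiter-Glo luminescence; concentration-effect curves fitted after normalization and correction.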
HT1080 IDH1KD tx = kills HT-1080 cells with IDH1 knockdown | Potency, µM (series often up to 46.1 µM), most hits filed as cytotoxic | HT-1080 IDH1 knockdown viability, ATP luminescence, 48 h | 360,000 compounds, 2% hits | AID 686971
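% activity derives from luminescence (CellTiter-Glo), normalised to DMSO and no-cell wells. HT-1080-IDH1KD cells, 750/well, had 48 h compound exposure at 37 °C.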
KB-3-1 cytotox = KB-3-1 parental cell cytotoxicity. AID 1347075. 400,000 compounds, 1.4% hits. KB-3-1 viability, CellTiter-Glo ATP luminescence, 72 h. Potency, µM (series often up to 46.1 µM), hits mostly cytotoxic; note: nearly all actives have a fitted effect of over 60% in size
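Cytotoxicity measured as CellTiter-Glo luminescence after 72 h at 37 C. Compound titrations were pinned onto drug-naive KB-3-1 parental adenocarcinoma cells grown in DMEM with 10% FBS, and normalized data fitted to concentration-response curves.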
A number is an active result; - = inactive; ? = inconclusive; . = no result given. Shown are actives, neighbours in structure and some others; about 19% of the full set was active somewhere. Calls come from the whole dose curve; as a rule, active = well fitted curve in the direction sought with a large enough effect; inconclusive = small, poorly fitted or top-dose-only effect, or another doubt; inactive = no such curve, though single readings can be large; an effect the other way counts as inactive or inconclusive.

SMILES	DT40 TDP1 CPT	HT1080NT lethal	DT40 TDP1 no CPT	KB-V1 MDR tox	HT1080 IDH1KD tx	KB-3-1 cytotox
CC(C)=C(NC(=O)c1ccccc1Cl)C(=O)NCCc1nc2ccccc2[nH]1	-	-	-	-	-	-
COc1ccc(S(=O)(=O)Nc2cccc(F)c2)cc1C	-	-	-	-	-	-
CCC(=O)N1c2ccccc2C(C)(c2ccccc2)CC1(C)C (centres undefined)	-	.	-	-	.	-
Cn1c(=O)c2c(nc(Br)n2CC(=O)C23CC4CC(CC(C4)C2)C3)n(C)c1=O	23µM	-	18µM	?	-	-
COc1cc(/C=N/O)cc(Br)c1OCc1ccc(Cl)cc1	?	?	?	-	?	-
O=c1oc2cc(O)ccc2cc1-c1nc(-c2ccc(Cl)c(Cl)c2)cs1	-	.	-	-	.	-
COc1ccc(CN2CCC(N(CCc3ccccc3)Cc3ccccc3)CC2)c(OC)c1	23.1µM	?	23.1µM	13µM	?	?
CCn1cc2c(n1)-c1c(oc(C(=O)Nc3cccc(C(F)(F)F)c3)c1C)CC2	-	.	-	.	.	.
Cc1ccccc1NC(=O)CSc1cn(CC(=O)N2CCCC2)c2ccccc12	?	.	?	-	.	-
O=C1CNC(=S)N1C1CCCCCC1	-	-	-	-	-	-
CCOc1ccc(-c2cc(C(=O)Nc3ccc4c(c3)OCCO4)c3ccccc3n2)cc1	?	?	10.3µM	?	?	18.4µM
COc1cc(/C=N/OCC(=O)NC2CCCCC2C)ccc1OCc1ccc(Cl)cc1 (centres undefined)	18µM	-	18µM	8.2µM	?	?
CC(C)CCCCCCCCCCCCC(=O)NCC(=O)NC1C(O)C(O)C(Nc2ncnc3nc[nH]c23)OC1C(O)CO (centres undefined)	0.15µM	?	0.18µM	0.16µM	0.16µM	0.18µM
CC(C)(C)N(Cc1ccccc1)C(=O)c1cc2ccccc2o1	?	-	12µM	-	-	-
COc1ccc(/C=N/Nc2ccc(C(=O)O)cc2)c(OC)c1OC	-	-	-	-	-	-
COc1ccc(Cn2ccc3nc(C)c(C(=O)Nc4cc(OC)c(OC)c(OC)c4)cc3c2=O)cc1	?	.	?	-	.	-
CNC(=O)C1Cc2c(-c3ccc4c(c3)OCO4)ccnc2O1 (centres undefined)	-	-	-	-	-	-
C[C@H](CO)N1C[C@H](C)[C@H](CN(C)C(=O)c2ccccn2)Oc2cc(C#Cc3ccc(F)cc3)ccc2S1(=O)=O	21µM	-	18µM	-	-	?
CC1(C)OC2OC3C(CNCCO)OC(c4ccccc4)OC3C2O1 (centres undefined)	-	-	-	-	-	-
O=C(NC(=S)Nc1cccc(CO)c1)c1ccc(-c2ccccc2)cc1	23µM	-	13µM	-	-	-
CCCC(=O)NC(C)c1nc(-c2ccc(C)cc2)no1 (centres undefined)	?	-	?	-	-	-
O=C(NNc1nc(-c2ccccc2)cs1)c1ccccc1	?	-	21µM	16µM	-	?
CCOC(=O)c1c(N)sc(C(=O)Nc2ccccc2)c1C	?	-	18.4µM	-	-	?
COc1ccc(CCNC(=O)C(=O)NCCC2CCCCN2S(=O)(=O)c2cccs2)cc1 (centres undefined)	?	-	?	-	-	-
Cc1ccc(C(=O)Nc2c(-c3ccccc3)nc3ccccn23)cc1	-	.	-	-	.	-
SMILES	DT40 TDP1 CPT	HT1080NT lethal	DT40 TDP1 no CPT	KB-V1 MDR tox	HT1080 IDH1KD tx	KB-3-1 cytotox
COc1ccc(C(C)(C)C)cc1NC(=O)C1C2C=CC(C2)C1C(=O)O (centres undefined)	-	-	?	-	-	-
Cc1ccc(S(=O)(=O)NNC(=O)c2ccc(C(=O)N(c3ccccc3)c3ccccc3)cc2)cc1	15.8µM	.	11.2µM	-	.	-
Cc1cc(C(=O)N(C)CC(=O)Nc2ccccc2C(F)(F)F)c(C)o1	16µM	-	23µM	?	-	-
COCCCNC(=O)Nc1cc(C(=O)NCc2ccc(OC)cc2)ccc1N1CCCC1	-	.	-	-	.	-
O=C(NCCc1ccccc1)C(=O)NCC(c1cccnc1)N1CCN(c2ccc(F)cc2)CC1 (centres undefined)	14.6µM	.	10.3µM	-	.	-
c1ccc2cc(CCO[C@H]3CCCCO3)ncc2c1	-	-	-	-	-	-
CSc1nc2c([nH]1)c(=S)n(C)c(=O)n2C	5.8µM	-	5.2µM	-	-	-
COCC(=O)N1c2nc(C(C)C)nn2C2(CCCCC2)[C@@H]2CCCC[C@@H]21	2.9µM	.	2.9µM	.	.	.
Cc1nc2cc3c(=O)n(C)cnc3cc2n1Cc1ccccc1	-	-	16.4µM	-	-	-
Cc1cc(C)cc(-n2ccnc2SCC(=O)Nc2cccc3ccccc23)c1	21µM	.	18µM	-	.	-
CCC(=O)N1CCc2cc(S(=O)(=O)NCCC(=O)Nc3ccc(C)cc3C)ccc21	?	.	23µM	-	.	-
S=C(NCCc1ccccc1)Nc1nccs1	?	-	14.6µM	-	-	-
O=C1c2ccccc2-c2nc3ccccc3cc21	?	-	?	-	-	-
Cc1ccc(-c2nn(CC(=O)NC3CCCCC3)c3c2cnc2ccccc23)cc1	?	.	-	-	.	-
Cc1ccccc1NC(=O)CCC(=O)N/N=C/c1cc([N+](=O)[O-])ccc1O	?	-	16µM	21µM	?	-
S=C(Nc1ccccc1)Nc1ccc(Cl)cc1Cl	18µM	-	?	-	-	-
Brc1ccc2nc(C3CCCCC3)c(Cc3ccsc3)n2c1	21µM	-	16µM	-	?	-
CC(=O)c1ccc(NC(=O)NCCc2c[nH]c3ccccc23)cc1	?	.	?	-	.	-
O=C(NCCc1ccccc1)c1ccc2c(c1)N(Cc1ccc(Cl)cc1)C(=O)c1ccccc1S2(=O)=O	15µM	.	23µM	-	.	-
CCOc1cc(/C=N/Nc2nc3ccccc3[nH]2)cc(Br)c1OCC(=O)N(C)C	10.3µM	?	13µM	?	?	?
O=C1Nc2cc(Cl)ccc2Nc2cscc21	.	.	.	-	.	-
O=C1C=CC(=O)N1c1ccc(OC(F)F)cc1	0.41µM	?	0.65µM	?	16µM	?
NNC(=O)CNC(c1ccccc1)c1cc(Br)ccc1NC(=O)c1ccc(Br)cc1 (centres undefined)	?	-	-	-	-	-

Screening data deposited in PubChem BioAssay by National Center for Advancing Translational Sciences (NCATS).
